This is an account of results in PubChem BioAssay.

Values without a mark were called inactive. For some of these results: Potency and affinity values are given separately. Calls of active or inactive are those of the source. Unless noted, how the calls were made is not given here.

Test [1] can be described thus: antimalarial activity against Dd2 strain (AID 2302;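 active means growth inhibition above 50% at the single 2 µM test dose, taken to imply half-maximal potency below 2 µM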;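 further: 0% = DMSO untreated growth and 100% = chloroquine plus artemisinin killed control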). The settings on record: P. falciparum Dd2 in RBCs, LDH growth readout, 72 h; at 2 µM; active compounds read high.
Test [2] can be described thus: human hepatoma cell viability loss – ATP luminescence, cytotoxicity control for P. falciparum antimalarial project, primary screen (AID 2303;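 active means inhibition above 50%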;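 further: 0% = DMSO wells and 100% = digitonin-killed cells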). The settings on record: HepG2 viability, 24-48 h, at 10 µM, active compounds read high.
Test [3] deals with L-lactate dehydrogenase (Plasmodium falciparum (isolate CDC / Honduras)) (UniProt Q27743). The test is described as follows: PfLDH activity inhibition – cell lysate, 3D7 strain, counter-screen for P. falciparum growth inhibition project (AID 2304).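 Further: 0% = vehicle and 100% = reference inhibitor.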 The settings on record: P. falciparum 3D7 crude extract, LDH APAD/NBT absorbance; at 2 µM; active compounds read high.
Chain of L-lactate dehydrogenase (Plasmodium falciparum (isolate CDC / Honduras)) (Q27743 whole entry, looked up): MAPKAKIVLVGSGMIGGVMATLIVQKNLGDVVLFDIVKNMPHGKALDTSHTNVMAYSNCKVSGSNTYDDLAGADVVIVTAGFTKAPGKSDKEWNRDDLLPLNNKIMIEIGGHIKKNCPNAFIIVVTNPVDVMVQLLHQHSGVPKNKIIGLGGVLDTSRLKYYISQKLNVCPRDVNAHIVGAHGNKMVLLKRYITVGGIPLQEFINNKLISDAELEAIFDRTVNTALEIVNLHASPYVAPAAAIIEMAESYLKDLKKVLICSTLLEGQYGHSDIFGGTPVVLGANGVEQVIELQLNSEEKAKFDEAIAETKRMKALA
The nature of test [4]: inhibition of 3D7 malaria parasite growth – strain 3D7 (AID 2306).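 Further: 0% = DMSO wells and 100% = chloroquine plus artemisinin control wells.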 The settings on record: P. falciparum 3D7 erythrocytic growth, LDH absorbance, 72 h; at 2 µM; active compounds read high.
Test [5] deals with Calcium-dependent protein kinase 1 (Plasmodium falciparum (isolate 3D7)) (UniProt P62344). The test can be described thus: PfCDPK1 kinase inhibitors, biochemical, TCAMS library (AID 1159585; cut-off not given, nearly all actives have IC50 up to about 0.98 µM;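 further: inhibitors leave more ATP so luminescence rises with inhibition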). The settings on record: recombinant PfCDPK1, Kinase-Glo ATP depletion luminescence.
Chain of Calcium-dependent protein kinase 1 (Plasmodium falciparum (isolate 3D7)) (P62344 whole entry, looked up): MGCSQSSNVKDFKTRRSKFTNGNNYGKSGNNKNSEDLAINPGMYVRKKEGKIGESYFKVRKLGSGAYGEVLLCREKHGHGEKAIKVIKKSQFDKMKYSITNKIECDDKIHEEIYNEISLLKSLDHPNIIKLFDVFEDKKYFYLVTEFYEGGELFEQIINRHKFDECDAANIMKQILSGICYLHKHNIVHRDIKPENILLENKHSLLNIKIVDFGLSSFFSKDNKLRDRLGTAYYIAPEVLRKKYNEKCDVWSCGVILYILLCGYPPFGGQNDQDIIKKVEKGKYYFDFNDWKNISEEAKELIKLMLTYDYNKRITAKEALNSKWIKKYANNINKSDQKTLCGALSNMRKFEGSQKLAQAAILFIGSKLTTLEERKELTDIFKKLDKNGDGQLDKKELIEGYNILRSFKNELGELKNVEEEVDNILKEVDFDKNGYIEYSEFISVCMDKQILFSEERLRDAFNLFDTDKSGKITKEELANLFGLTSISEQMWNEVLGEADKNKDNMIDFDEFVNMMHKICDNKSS
Test [6] concerns the target Plasmodium falciparum protein kinase 6 (PK6, PF3D7_1337100) (UniProt Q8IDW1). The test can be described thus: PfPK6 kinase inhibitors, biochemical, TCAMS library (AID 1159586). The settings on record: recombinant PfPK6, Kinase-Glo ATP depletion luminescence.
The target in test [7] is Protein kinase 7 (PK7), Plasmodium falciparum 3D7 (PF3D7_0213400) (UniProt Q7YTF7). The test is described as follows: inhibition of Plasmodium PK7 catalytic activity – biochemical, TCAMS antimalarial set, Kinase-Glo luminescence (AID 1159587). The settings on record: recombinant PfPK7, Kinase-Glo ATP depletion luminescence.
Chain of Protein kinase 7 (PK7), Plasmodium falciparum 3D7 (PF3D7_0213400) (Q7YTF7 1-343): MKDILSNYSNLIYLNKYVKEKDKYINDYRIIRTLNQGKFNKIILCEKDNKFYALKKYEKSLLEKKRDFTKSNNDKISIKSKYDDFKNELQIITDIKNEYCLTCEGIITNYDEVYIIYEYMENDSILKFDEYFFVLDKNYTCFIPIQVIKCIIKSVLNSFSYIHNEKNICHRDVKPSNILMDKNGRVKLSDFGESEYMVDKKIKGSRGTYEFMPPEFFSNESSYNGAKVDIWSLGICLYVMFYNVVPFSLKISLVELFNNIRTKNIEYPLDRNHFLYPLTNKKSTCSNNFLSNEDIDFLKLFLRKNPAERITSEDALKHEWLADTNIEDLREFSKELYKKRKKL
For test [8], the target named is Calcium-dependent protein kinase 4 (Plasmodium falciparum (isolate 3D7)) (UniProt Q8IBS5). The test is described as follows: PfCDPK4 kinase inhibitors, biochemical, TCAMS library (AID 1159588; cut-off not given, nearly all actives have IC50 up to about 0.91 µM). The settings on record: recombinant PfCDPK4, Kinase-Glo ATP depletion luminescence.
Chain of Calcium-dependent protein kinase 4 (Plasmodium falciparum (isolate 3D7)) (Q8IBS5 whole entry, looked up): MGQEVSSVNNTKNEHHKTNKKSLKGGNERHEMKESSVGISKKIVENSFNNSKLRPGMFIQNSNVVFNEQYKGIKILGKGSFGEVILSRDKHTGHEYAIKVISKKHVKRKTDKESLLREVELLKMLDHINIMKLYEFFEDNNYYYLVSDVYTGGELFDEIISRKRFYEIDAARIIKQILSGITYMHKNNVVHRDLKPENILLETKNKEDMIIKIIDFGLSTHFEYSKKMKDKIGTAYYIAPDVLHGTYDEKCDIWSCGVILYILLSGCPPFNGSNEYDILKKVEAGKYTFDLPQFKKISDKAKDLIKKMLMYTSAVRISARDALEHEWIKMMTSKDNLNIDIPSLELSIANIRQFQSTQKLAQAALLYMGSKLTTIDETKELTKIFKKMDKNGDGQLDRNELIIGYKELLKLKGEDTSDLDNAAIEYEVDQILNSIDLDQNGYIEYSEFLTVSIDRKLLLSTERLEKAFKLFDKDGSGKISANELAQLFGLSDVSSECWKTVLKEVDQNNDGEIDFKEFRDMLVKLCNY

Chain of Plasmodium falciparum protein kinase 6 (PK6, PF3D7_1337100) (Q8IDW1 1-305): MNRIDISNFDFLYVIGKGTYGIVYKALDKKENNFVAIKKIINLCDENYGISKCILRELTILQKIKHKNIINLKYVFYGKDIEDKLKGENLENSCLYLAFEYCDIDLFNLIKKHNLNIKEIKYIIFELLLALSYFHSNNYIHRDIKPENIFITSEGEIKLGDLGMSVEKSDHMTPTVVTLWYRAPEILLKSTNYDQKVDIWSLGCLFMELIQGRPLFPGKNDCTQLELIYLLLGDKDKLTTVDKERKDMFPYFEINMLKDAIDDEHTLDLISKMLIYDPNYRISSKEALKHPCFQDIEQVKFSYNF

For the compound `Fc1ccc(CNc2ccc3ncc(-c4cccnc4)n3n2)cc1`, the growth inhibition in test [1] was 7%; in test [4], 87% (active). Also, the inhibition in test [2] is 7%; in test [3] it was -2%. In addition, the outcome in test [5], in test [6], in test [7] and in test [8] was inactive.
As to `FC(F)(F)c1ccc2nc(-c3cccc(-c4ccc(CNCc5ccccc5)cc4)c3)[nH]c2c1`, the figures for the growth inhibition in test [1] and in test [4] were 99% (active) and 101% (active), respectively. Besides, the inhibition in test [2] is 25%; in test [3], -4%. Also, the outcome in test [5], in test [6], in test [7] and in test [8] was inactive.
With `Cc1ccc(CNc2cc(C(F)(F)F)nc(-c3ccc(S(C)(=O)=O)cc3)n2)cc1`, the growth inhibition is 72% (active) in test [1] and 89% (active) in test [4]. The results for the inhibition in test [2] and in test [3] were 2% and -4%, respectively. Further, the outcome in test [5], in test [6], in test [7] and in test [8] was inactive.
For the compound `NC(N)=NN=Cc1ccc2c(c1)Cc1ccccc1-2`, the values for the growth inhibition in test [1] and in test [4] were 81% (active) and 100% (active), respectively. Moreover, the inhibition in test [2] is 72% (active); in test [3] it was -2%. The result in test [5], in test [6], in test [7] and in test [8] was inactive.
Take `COc1ccc(OCCCN2CCCCC2)cc1S(=O)(=O)c1ccc(OCc2ccc(C(F)(F)F)cc2)cc1`: the growth inhibition in test [1] was 8%; in test [4] it was 94% (active). Besides, the values for the inhibition in test [2] and in test [3] were 52% (active) and -2%, respectively. Also, the result in test [5], in test [6], in test [7] and in test [8] was inactive.
`CCNc1cc(C(=O)N[C@@H](Cc2ccccc2)[C@H](O)CNC2CCC(C)(C)C2)cc(N2CCCCS2(=O)=O)c1` (stereo not given in full): the growth inhibition was 98% (active) in test [1] and 96% (active) in test [4]. Besides, the inhibition in test [2] is 3%; in test [3], 6%. The outcome in test [5], in test [6], in test [7] and in test [8] was inactive.
For `CCCCOc1ccc(-n2c(Nc3ccccc3)nc3cc(S(N)(=O)=O)ccc32)cc1`, the figures for the growth inhibition in test [1] and in test [4] were 72% (active) and 90% (active), respectively. In addition, the inhibition in test [2] was 0%; in test [3], -6%. Also, the outcome in test [5], in test [6], in test [7] and in test [8] was inactive.
For the compound `CCOc1cc(-c2nnc3[nH]c(=O)n(C)c(=O)c3n2)ccc1OC(C)C`, the growth inhibition is 86% (active) in test [1] and 97% (active) in test [4]. For the same compound, the inhibition in test [2] was 15%; in test [3], 1%. Moreover, the result in test [5], in test [6], in test [7] and in test [8] was inactive.
For the compound `CC(C)CNC(=O)c1cncc(-c2ccc(CNC3Cc4ccccc4C3)cc2)c1`, the figures for the growth inhibition in test [1] and in test [4] were 37% and 99% (active), respectively. Moreover, the values for the inhibition in test [2] and in test [3] were 5% and 0%, respectively. The outcome in test [5], in test [6], in test [7] and in test [8] was inactive.
`Cc1ccccc1C1CCN(C2CCC(NC(=O)c3cc4cc(Cl)ccc4o3)CC2)CC1` (stereo not given): the growth inhibition in test [1] is 30%; in test [4], 89% (active). Moreover, the results for the inhibition in test [2] and in test [3] were 22% and -2%, respectively. Also, the result in test [5], in test [6], in test [7] and in test [8] was inactive.
On to `CC1(C)N=C(N)N=C(N)N1OCc1ccc2c(c1)OCO2`, for which the growth inhibition in test [1] is 86% (active); in test [4], 93% (active). Also, the inhibition in test [2] was 66% (active); in test [3], -3%. In addition, the outcome in test [5], in test [6], in test [7] and in test [8] was inactive.
For `O=C(CCc1cnc[nH]1)Nc1ccc(-c2ccc(-c3nc4ccccc4[nH]3)cc2)cc1`, the values for the growth inhibition in test [1] and in test [4] were 70% (active) and 98% (active), respectively. The inhibition in test [2] is 46%; in test [3] it was 0%. Besides, the result in test [5], in test [6], in test [7] and in test [8] was inactive.
In the case of `Cc1cc(N[C@@H](Cc2ccccc2)C(=O)NCc2cccc(F)c2)nc(NCCc2ccc(F)cc2)n1`, the growth inhibition in test [1] was 69% (active); in test [4], 99% (active). The values for the inhibition in test [2] and in test [3] were 0% and -2%, respectively. Moreover, the result in test [5], in test [6], in test [7] and in test [8] was inactive.
In the case of `COc1cc(F)c2ncc(Cl)c(CCN3CCC(NCc4ccc5c(n4)NC(=O)CS5)CC3)c2c1`, the growth inhibition is 41% in test [1] and 99% (active) in test [4]. The inhibition was 18% in test [2] and 3% in test [3]. The outcome in test [5], in test [6], in test [7] and in test [8] was inactive.
On to `O=C(Nc1ccc(N2CCCN(Cc3cccc(F)c3)CC2)cc1)c1ccccc1`, for which the growth inhibition in test [1] and in test [4] was 95% (active) in each case. Besides, the inhibition in test [2] is 25%; in test [3], -4%. The outcome in test [5], in test [6], in test [7] and in test [8] was inactive.
`C[C@@H]([C@@H](CCCCc1ccccc1)C(=O)N[C@H](C(=O)Nc1cccnc1)C(C)(C)C)N(O)C=O`: the growth inhibition in test [1] and in test [4] was 98% (active) throughout. The inhibition in test [2] and in test [3] was 0% throughout. The outcome in test [5], in test [6], in test [7] and in test [8] was inactive.
Consider `CC(=O)Oc1c(C2CCN(CCCCNC(=O)c3ccc(-c4ccc(C#N)cc4)cc3)CC2)ccc2c1CCCC2`, for which the growth inhibition in test [1] was 52% (active); in test [4], 88% (active). Further, the figures for the inhibition in test [2] and in test [3] were 21% and 3%, respectively. For the same compound, the outcome in test [5], in test [6], in test [7] and in test [8] was inactive.
Take `Cc1cccc2[nH]c(-c3cccc(-c4cccc(NC(=O)NCc5cccc(F)c5)c4)c3)nc12`: the growth inhibition in test [1] is 32%; in test [4] it was 98% (active). The figures for the inhibition in test [2] and in test [3] were 11% and -2%, respectively. For the same compound, the outcome in test [5], in test [6], in test [7] and in test [8] was inactive.
Consider `Cc1cc(Nc2ccc(Oc3ccc(Cl)cc3)cc2)nc(N)n1`, for which the growth inhibition in test [1] was 71% (active); in test [4], 101% (active). Also, the inhibition in test [2] is 49%; in test [3] it was 7%. Moreover, the result in test [5], in test [6], in test [7] and in test [8] was inactive.
For `CCCCNC(=O)[C@H](CC1CCCCC1)NC(=O)c1ccc(O)c(-c2ccc(Cl)c(Cl)c2)c1`, the growth inhibition in test [1] is 99% (active); in test [4], 98% (active). Further, the inhibition in test [2] is -9%; in test [3] it was -1%. For the same compound, the result in test [5], in test [6], in test [7] and in test [8] was inactive.
